# Screens (PubChem)
# hgDAF-12 ag: agonists of H. glycines DAF-12 nuclear receptor. hit rate 1.8% among 370,000. AID 687014. activation, % at 6.8 µM. HEK293 GAL4-hgDAF12 UAS-luciferase reporter, agonist luminescence; normalized to butyrate control;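 active = activation above a cutoff set at the mean of all screened compounds plus 3 SD, cut at about 10% in these data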;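 also: 0% = DMSO wells and 100% = sodium butyrate wells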
# hcDAF12 agonist: activates DAF-12 receptor from parasite H. contortus; hit rate 1.4% among 370,000; activation, % at 6.8 µM; HEK293 hcDAF-12 lit1-tk-luc reporter, luminescence; 0% DMSO, 100% Δ7-dafachronic acid; AID 652067;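 active = activation above the mean of all tested compounds plus 3 SD, cut at about 5.5% in these data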;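 also: 100% = response to 3 µM Δ7-dafachronic acid high control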
# DAX1 inh-1: inhibitors of DAX1 repression of SF-1 activated StAR promoter; HEK293T StAR-luciferase reporter, SF-1/DAX-1 repression relief; inhibition, % at 6.8 µM; hit rate 1.1% among 370,000; AID 652010;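 active = inhibition above the mean over all tested compounds plus 3 SD, cut at about 3.6% in these data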;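 also: 0% = DAX-1 cells with DMSO and 100% = cells lacking DAX-1 with DMSO; higher inhibition means more luminescence from relief of DAX-1 repression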
# DAX1 inh-2: inhibitors of human orphan nuclear receptor DAX1 (NR0B1). P51843. HEK293 Gal4-DAX1 luciferase reporter, luminescence. inhibition, % at 6.75 µM. hit rate 0.99% among 340,000. AID 504766;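 active = inhibition above the mean over all tested compounds plus 3 SD, cut at about 4.2% in these data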;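 also: 0% = DAX1-transfected cells with DMSO and 100% = empty-vector control cells with DMSO; inhibition shows as a rise in luminescence from relieved DAX1 repression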
# Target sequence (P51843 207-470 limits assumed): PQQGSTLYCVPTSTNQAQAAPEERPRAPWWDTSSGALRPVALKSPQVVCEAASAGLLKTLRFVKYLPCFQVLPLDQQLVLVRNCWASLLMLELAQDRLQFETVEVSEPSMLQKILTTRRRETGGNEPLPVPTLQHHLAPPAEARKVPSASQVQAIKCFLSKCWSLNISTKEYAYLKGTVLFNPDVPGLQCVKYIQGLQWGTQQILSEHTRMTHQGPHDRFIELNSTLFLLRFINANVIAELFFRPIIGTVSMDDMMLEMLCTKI
# ssDAF12 agonist: S. stercoralis DAF-12 activation, primary screen; HEK293 ssDAF-12/GRIP1 lit1-tk-luc reporter, luminescence; % of 3 µM dafachronic acid response; activation, % at 6.8 µM; hit rate 1% among 370,000;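 active = activation above the mean over all tested compounds plus 3 SD, cut at about 0.9% in these data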;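 also: 0% = DMSO-only wells and 100% = 3 µM delta7-dafachronic acid wells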
# Numbers without * were called inactive; . = not tested or not shown. Hits are enriched below; roughly 4.1% of the tested compounds scored in any of these assays.
SMILES,hgDAF-12 ag,hcDAF12 agonist,DAX1 inh-1,DAX1 inh-2,ssDAF12 agonist
Cc1ccc(C)c(NC(=O)C2CCCN2S(=O)(=O)c2cccnc2)c1 (stereo unspecified),0,-1,-1,.,0
Cc1ccc(/C=c2/sc3n(c2=O)CCCN=3)o1,6,0,1,3,-1
CC(=O)N1CCCN(S(=O)(=O)c2ccc3c(c2)n(C)c(=O)c(=O)n3C)CC1,2,0,-1,.,-2
Cc1cc2nc(-c3ccc(NC(=O)C(C)C)cc3)oc2cc1C,11*,5,3.7*,1,1.0*
O=C(Nc1c(F)c(F)c(F)c(F)c1F)OC[C@@H]1CSCCS(=O)(=O)N1,2,-1,3.6*,.,0
Cc1ccccc1CSCCNC(=O)COc1ccc(Cl)cc1,2,-1,-1,6.6*,-1
CN(Cc1ccc(Cl)cc1Cl)C(=O)CCNC(=O)c1ccco1,-1,-1,2,1,-1
CN(Cc1c(F)cccc1Cl)C(=O)CCc1c[nH]c2ccccc12,1,0,0,6.2*,-1
COc1ccc(N=c2sc3ccccc3n2C)cc1,11*,6.1*,4.5*,5.6*,0
Cc1ccc(C(=O)COC(=O)c2cc(=O)[nH]c3ccccc23)cc1,-4,0,1,1,-1
CC(C)C(=O)O/N=C1\CCS(=O)(=O)c2sccc21,2,1,0,6.2*,-1
O=C(O)c1ccc(/C=N\Nc2ccccn2)cc1,8,6.5*,1,3,0
O=C(CSc1ncccn1)NCc1ccc(Cl)cc1,6,1,1,1,-1
C=Cc1ccc(C(=O)N(Cc2ccc(F)cc2)C(C(=O)N(C)C2CCCC2)c2ccc(OC)c(OC)c2)cc1 (stereo unspecified),-2,-2,-1,.,-2
COc1ccccc1NC(=O)OC(C)c1ccc(Cl)cc1 (stereo unspecified),0,0,0,4.5*,-2
COc1ccc(CNC(=O)c2ccc(Cl)c(NC3=NC4CS(=O)(=O)CC4S3)c2)cc1 (stereo unspecified),11*,-1,-1,-1,-1
CCC1(c2ccc(F)cc2)NC(=O)N(CC(=O)Nc2ccc3c(c2)OCCO3)C1=O (stereo unspecified),-1,2,4,0,-1
O=C1c2nc3ccccn3c2C(=O)N1Cc1ccccc1,2,1,0,0,1.4*
CCOC(=O)[C@]12CCCC3=C1N(CCC3)C(=O)[C@@H](CC(=O)NCCc1ccccc1OC)C2,-1,-3,-1,.,-2
Cc1ccc2cccc(NC(=S)NC(=O)c3ccccc3)c2n1,2,5.7*,0,-1,1.0*
CN(Cc1ccco1)S(=O)(=O)c1ccc2c(c1)CCN2C(=O)CC(C)(C)C,4,-3,-1,.,-1
Cn1c2ccccc2c2nnc(SCC(N)=O)nc21,1,1,0,-2,0.9*
Cn1cnc(NCc2ccccc2)c1[N+](=O)[O-],0,1,-1,.,3.4*
Cn1c(=O)c2c(ncn2CC(=O)OCC(=O)Nc2cc(Cl)ccc2C#N)n(C)c1=O,0,6.0*,0,1,1
CCn1c(SCC(=O)Nc2ccccc2-c2ccccc2)nnc1-c1ccc(C)cc1,0,-2,0,.,-1
SMILES,hgDAF-12 ag,hcDAF12 agonist,DAX1 inh-1,DAX1 inh-2,ssDAF12 agonist
C#CCOCC1CN(c2ccccc2)C(=O)O1 (stereo unspecified),-2,0,-1,4.2*,-1
O=S(=O)(c1ccccc1Br)N(Cc1cn(CC2CCCCC2)nn1)C1CC1,5,2,-1,.,-1
O=C(COc1ccccc1F)N/N=C1\CCCc2ccccc21,10,5.8*,2,1,0
CCN(CC)S(=O)(=O)c1ccc(-c2cn3cc(Cl)ccc3n2)cc1,5,-1,-1,-1,0
CCN(CC)c1ccc(C=C2C(=O)OC(c3ccccc3)OC2=O)cc1 (stereo unspecified),-1,-2,-1,2,-1
CC(=O)NC(CC(=O)OCC(=O)NCCc1ccccc1)c1ccccc1 (stereo unspecified),-1,0,2,1,-1
O=c1c(Cc2c(F)cccc2Cl)c(O)ccn1CCCn1ccnc1,2,0,0,4.3*,-1
O=C(CCN1C(=O)S/C(=C\c2ccccc2)C1=O)N1CCCCC1,0,0,0,-1,0
C=CCN(CC#CC(=C)C)Cc1ccccc1,-1,-5,0,.,-2
COc1ccc(C(=O)OCCN2CCN(C3CN(Cc4cn(Cc5ccccc5C(F)(F)F)nn4)S(=O)(=O)C3)CC2)cc1OC (stereo unspecified),-3,-3,-3,.,-3
O=c1c2ccccc2nc2sc3ccccc3n12,3,1,2,3,0
CC1(c2cccc(Br)c2)NC(=O)N(CC(=O)Nc2cccnc2Cl)C1=O (stereo unspecified),1,1,3.7*,-1,-1
